This passage reports composite z-score and composite Z-score results from PubChem BioAssay.

Activity calls are given as the source filed them.

One assay addresses Albumin (Bos taurus) (UniProt P02769). The experiment in a line: compounds binding labelled BSA control protein – biochemical, small-molecule microarray, Alexa647 label, 635/667 nm fluorescence, artefact control for SMM control protein annotation, profiling panel (AID 1118).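 Also: score merges 667 nm emission intensity and signal-to-noise per printed compound spot.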 The note with it: BSA-A647 binding, fluorescence 635 nm, higher = more signal.
The nature of assay [1]: probe aXIP binding to arrayed compounds – biochemical, NeuroSMM set, 635/667 nm fluorescence, primary screen (AID 1119).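 Also: probe is the protein aXip251-270 applied at 1 µg/mL to compound-printed slides; binding of probe to printed compounds measured as 667 nm fluorescence plus signal to noise.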 Particulars: small-molecule microarray, higher = more signal, called active from +8 up or from −8 down.
A short description of assay [2]: probe aNOTCH3 binding on compound microarray – biochemical, small-molecule microarray, 635/667 nm fluorescence, primary screen (AID 1120).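 Also: probe is a biotin-tagged antibody raised against NOTCH3 rather than NOTCH3 protein; score merges spot fluorescence near 667 nm with spot signal to noise.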 The note with it: higher = more signal.
Assay [3] can be described thus: probe aNOTCH2 binding on compound microarray – biochemical, small-molecule microarray, 635/667 nm fluorescence, primary screen (AID 1121).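 Also: score merges feature fluorescence read at 667 nm with its signal to noise.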 The note with it: higher = more signal.
In assay [4] the target is Carbonic anhydrase 2 (Homo sapiens) (UniProt P00918). The experiment in a line: compounds binding carbonic anhydrase 2 – biochemical, small-molecule microarray, Alexa647-labelled CAII, profiling panel (AID 1122). The note with it: CAII-A647 binding fluorescence, higher = more signal.
The nature of assay [5]: COS7 lysate on small-molecule microarray, probe aHis, 635 nm (AID 1123).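 Also: z-score combines 667nm fluorescence intensity with signal-to-noise per printed compound spot.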 Particulars: COS7 cell lysate, fluorescence, higher = more signal.
Assay [6] can be described thus: probe aLAP1 signal on lysate-treated microarray – cell lysate, small-molecule microarray, COS7 lysate, primary screen (AID 1124).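 Also: lysate comes from COS7 cells expressing LAP1 and is applied at 0.3 µg/mL; score merges spot fluorescence near 667 nm with signal-to-noise over triplicate slides.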 The note with it: probe aLAP1, fluorescence, higher = more signal.
For the next assay, the system named is Sam68 (KHDRBS1). In words: compounds binding KHDRBS1 protein – biochemical, small-molecule microarray, 635 nm fluorescence, primary screen (AID 1125).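 Also: score merges 667 nm channel intensity with signal to noise over triplicate slides.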 The note with it: higher = more signal.
Assay [7] concerns Chordin-like protein 2 (CHRDL2). In words: compounds binding chordin-like 2 – biochemical, small-molecule microarray, 635 nm fluorescence, primary screen (AID 1126).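 Also: printed compound slides probed with Chrdl2 protein at 4 µg/mL for 1 h at 4 C; score merges 667 nm emission intensity with signal to noise over three replicate slides.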 The note with it: fluorescence 635 nm, higher = more signal.
Assay [8] addresses Concanavalin-A (Canavalia ensiformis) (UniProt P02866). The experiment in a line: compounds binding concanavalin A lectin – biochemical, small-molecule microarray, Alexa647 label, 635 nm, artefact control for SMM control protein annotation, primary screen (AID 1127).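 Also: z combines 667 nm emission intensity with signal-to-noise across three replicate slides.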 The note with it: ConA-A647 binding fluorescence, higher = more signal.

Chain of Albumin (Bos taurus) (P02769 whole entry, looked up): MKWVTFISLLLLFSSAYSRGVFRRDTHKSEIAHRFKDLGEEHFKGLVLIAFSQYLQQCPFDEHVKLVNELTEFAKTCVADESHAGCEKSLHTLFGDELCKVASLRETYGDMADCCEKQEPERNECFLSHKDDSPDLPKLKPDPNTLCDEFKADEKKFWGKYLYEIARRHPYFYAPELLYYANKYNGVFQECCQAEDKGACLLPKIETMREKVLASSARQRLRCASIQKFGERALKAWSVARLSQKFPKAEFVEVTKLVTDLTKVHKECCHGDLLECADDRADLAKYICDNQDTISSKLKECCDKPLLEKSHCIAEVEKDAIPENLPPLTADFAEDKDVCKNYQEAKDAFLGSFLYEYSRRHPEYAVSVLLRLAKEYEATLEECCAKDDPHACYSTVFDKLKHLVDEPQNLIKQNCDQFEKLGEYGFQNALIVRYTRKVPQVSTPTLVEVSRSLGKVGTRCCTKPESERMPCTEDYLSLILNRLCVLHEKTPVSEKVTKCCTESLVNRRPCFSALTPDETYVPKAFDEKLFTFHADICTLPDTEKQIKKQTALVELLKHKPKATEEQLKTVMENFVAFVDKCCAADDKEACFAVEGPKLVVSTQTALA
Chain of Concanavalin-A (Canavalia ensiformis) (P02866 whole entry, looked up): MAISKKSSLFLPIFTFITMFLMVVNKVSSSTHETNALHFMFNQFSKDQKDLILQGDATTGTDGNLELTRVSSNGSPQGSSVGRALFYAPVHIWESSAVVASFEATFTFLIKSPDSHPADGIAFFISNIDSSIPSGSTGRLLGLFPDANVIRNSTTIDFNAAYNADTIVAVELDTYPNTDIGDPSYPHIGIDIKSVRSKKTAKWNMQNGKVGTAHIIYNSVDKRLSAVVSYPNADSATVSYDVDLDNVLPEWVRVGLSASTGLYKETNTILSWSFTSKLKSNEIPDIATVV

On to `C=COC[C@@H]1CN2[C@@H](CC[C@@H](C)[C@@H]2c2ccc(Br)cc2)C(=O)O1`, for which the composite z-score with Albumin (Bos taurus) was 0.0494; in assay [2], -0.161; in assay [3], -0.14; in assay [4], 0.0173; in [5], 0.043; in assay [6], 0.008. Moreover, the composite z-score in the assay on Sam68 (KHDRBS1) was -0.0284; in assay [7], 0.407; in assay [8] it was -0.563. Also, in assay [1], the composite Z-score was 0.686 (inactive).
For the compound `COc1ccc(C#C[C@@H]2C=C[C@H](OC(C)=O)[C@@H](COC(C)=O)O2)cc1`, the composite z-score with Albumin (Bos taurus) is 0.18; in assay [2] it was -0.0077; in [3], -0.153; in assay [4] it was 0.61; in assay [5], 0.759; in assay [6] it was -0.019. In addition, the figures for the composite z-score (in the assay on Sam68 (KHDRBS1); in [7]; in assay [8]) were 0.112, 0.867 and 0.536, respectively. Moreover, in assay [1], the composite Z-score is -0.153 (inactive).
Turning to `CCOC(=O)NN=C1C[C@@H](O)[C@@H](O)[C@@H]2[C@@H]3C(=O)N(C(C)(C)C)C(=O)[C@@H]3CC[C@H]12`, the composite z-score in the assay with Albumin (Bos taurus) is -0.385; in assay [2], 0.0431; in [3] it was 0.272; in assay [4], -0.257; in [5] it was -0.227; in assay [6] it was -0.207. In addition, the results for the composite z-score (in the assay on Sam68 (KHDRBS1); in [7]; in [8]) were 0.129, 0.743 and 0.383, respectively. The composite Z-score in assay [1] was 0.288 (inactive).
On to `CCN1C(=O)[C@H]2[C@H]3[C@H](O)[C@H](O)CC(=NOC[C@H]4O[C@H](c5ccccc5)C=C[C@@H]4Oc4ccc(OC)cc4)[C@@H]3CC[C@H]2C1=O`, for which the composite z-score with Albumin (Bos taurus) was 0.741; in assay [2], 0.0311; in [3], -0.0274; in assay [4], 0.353; in assay [5], 0.383; in [6] it was 0.106. The composite z-score in the assay on Sam68 (KHDRBS1) was found to be 1.16; in assay [7], 0.514; in [8], 0.817. In addition, the composite Z-score in [1] was 0.246 (inactive).
With `COc1ccc(O[C@@H]2[C@H](O)CO[C@H]2C=Cc2ccccc2)cc1`, the composite z-score with Albumin (Bos taurus) is 0.529; in assay [2], -0.0647; in assay [3], -0.0488; in assay [4] it was -0.338; in assay [5] it was 0.0177; in [6] it was -0.798. Also, the values for the composite z-score (in the assay on Sam68 (KHDRBS1); in assay [7]; in assay [8]) were 0.116, -0.28 and -0.283, respectively. The composite Z-score in assay [1] is -0.176 (inactive).
In the case of `O=C1C[C@@H](O)[C@@H](O)[C@@H]2[C@@H]3C(=O)N(Cc4ccccc4)C(=O)[C@@H]3CC[C@@H]12`, the composite z-score is 0.256 with Albumin (Bos taurus); -0.0328 in assay [2]; -0.12 in assay [3]; 0.0093 in assay [4]; -0.281 in [5]; 0.213 in assay [6]. Further, the composite z-score in the assay on Sam68 (KHDRBS1) is 0.63; in assay [7], 0.791; in assay [8] it was 0.633. Also, in [1], the composite Z-score is 0.277 (inactive).
Regarding `Cc1ccc(S(=O)(=O)N[C@H]2COC(=O)CC=C[C@H](C)[C@@H](NS(=O)(=O)c3ccc(C)cc3)COC(=O)CC=C[C@@H]2C)cc1`, the composite z-score in the assay with Albumin (Bos taurus) is -0.109; in assay [2] it was 0.0282; in [3], -0.14; in assay [4], -0.0386; in assay [5] it was -0.364; in assay [6], -0.242. Besides, the composite z-score with Sam68 (KHDRBS1) was determined as 0.0236; in [7], 0.477; in assay [8], 0.128. The composite Z-score in [1] is -0.286 (inactive).
In the case of `CCCNC(=O)OC[C@H]1O[C@H](CCON=C(C)CCC(=O)OC[C@H]2O[C@H](c3ccccc3)C=C[C@@H]2Oc2ccc(OC)cc2)C=C[C@@H]1Oc1ccc(OC)cc1`, the composite z-score with Albumin (Bos taurus) is 0.161; in [2] it was -0.0762; in assay [3] it was -0.14; in assay [4], -0.459; in assay [5] it was -0.528; in [6] it was -0.155. Also, the figures for the composite z-score (in the assay with Sam68 (KHDRBS1); in assay [7]; in [8]) were -1.25, -0.181 and -0.721, respectively. Moreover, in assay [1], the composite Z-score was -0.0662 (inactive).
On to `COc1cc(O)c(C(=O)C=Cc2ccc3c(c2)OCO3)c(OC)c1`, for which the composite z-score was 0.0618 with Albumin (Bos taurus); -0.0647 in [2]; -0.134 in [3]; -0.337 in assay [4]; -0.932 in assay [5]; -0.185 in assay [6]. Further, the composite z-score in the assay with Sam68 (KHDRBS1) is -1.93; in assay [7] it was 0.102; in [8] it was 1. Further, in assay [1], the composite Z-score is -0.024 (inactive).
Consider `CCOC(=O)[C@H](Cc1ccccc1)NC(=O)CCC1CC(OC(=O)NCCc2ccc(F)cc2)CC2(CCCC(COC(=O)NCCOC)O2)O1` (stereo not given in full), for which the composite z-score was 0.257 with Albumin (Bos taurus); 0.0525 in assay [2]; -0.157 in assay [3]; 0.0121 in [4]; 1.07 in assay [5]; 0.148 in [6]. Besides, the composite z-score is 1.32 in the assay on Sam68 (KHDRBS1), 0.657 in [7] and 0.404 in assay [8]. In addition, the composite Z-score in [1] is 0.0225 (inactive).
Consider `CCc1cc2c(nc1CC)CCN(CCC(C)=NO[C@H](C)c1cn([C@H](CO)Cc3ccccc3)nn1)C2`, for which the composite z-score with Albumin (Bos taurus) is 0.867; in assay [2], 0.189; in assay [3], -0.101; in [4], 0.0934; in assay [5], 0.287; in assay [6], 0.022. Further, the composite z-score in the assay with Sam68 (KHDRBS1) is 0.708; in assay [7], 0.357; in assay [8], -0.0875. In addition, the composite Z-score in assay [1] was -0.51 (inactive).
Turning to `C#CCCCON=C1C[C@@H](O)[C@@H](O)[C@@H]2[C@@H]3C(=O)N(CC)C(=O)[C@@H]3CC[C@@H]12`, the composite z-score in the assay with Albumin (Bos taurus) was -0.171; in [2], 0.0779; in assay [3], -0.108; in [4], 0.231; in assay [5], 0.248; in assay [6], -0.0523. The results for the composite z-score (in the assay with Sam68 (KHDRBS1); in assay [7]; in assay [8]) were 0.771, 0.687 and 0.433, respectively. Also, the composite Z-score in assay [1] is -0.0844 (inactive).
